These results are taken from PubChem BioAssay (NCATS).

In test [1] the target is Calcium and integrin-binding protein 1 (Homo sapiens) (UniProt Q99828). Kind of test: Primary qHTS for Identification of Calcium Integrin Binding Protein 1 (CIB1) Competitor (AID 1508620).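 Also: GST tagged CIB1 binding a fluorescein labelled alphaIIb integrin peptide tracer; top concentration of the series differs between compounds; % is scaled to controls: 0 for no effect and ±100 for the full control effect.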 An outline of the steps:
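CIB1-GST (1 uM final) and compound incubated 15 min at room temperature before adding FITC-alphaIIb peptide tracer (100 nM final). Competition for binding read by fluorescence polarization (ex 480, em 540) after another 15 min at room temperature.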

Test [2] in a line: Primary qHTS for inhibitors of nuclear receptor binding SET domain protein 2 (NSD2) in an RCH-ACV wild type WT cells (2C) (AID 1645877). Also: nearly all actives have a fitted effect of over 70% in size. Also: potency is read from the fitted curve at half-maximal effect. On the technique in general: Quantitative high-throughput screening tests each substance at several concentrations.
Test [3] can be described thus: Primary qHTS for inhibitors of nuclear receptor binding SET domain protein 2 (NSD2) in an isogenic RCH-ACV NSD2 p.E1099K mutant (9B) (AID 1645876). Also: nearly all actives have a fitted effect of over 70% in size. Also: potency is read from the fitted curve at half-maximal effect.
Test [4] deals with Rap guanine nucleotide exchange factor 3 (Homo sapiens) (UniProt O95398). Kind of test: Confirmatory qHTS for agonist of cAMP-regulated guanine nucleotide exchange factor 3 (EPAC1) (AID 1645881).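 Also: EPAC1 catalysed release of BODIPY-GDP from Rap1B seen as fluorescence loss; 100% = effect of cAMP agonist control; nearly all actives have a fitted effect of over 75% in size.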
In test [5] the target is Rap guanine nucleotide exchange factor 4 (Homo sapiens) (UniProt Q8WZA2). In words: Confirmatory qHTS for agonist of cAMP-regulated guanine nucleotide exchange factor 4 (EPAC2) (AID 1645884).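 Also: nucleotide exchange releases bodipy-GDP from Rap1 and this lowers its fluorescence; % is scaled to controls: 0 for no effect and ±100 for the full control effect; nearly all actives have a fitted effect of over 65% in size.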
The target is the same in test [6]. Kind of test: Confirmatory qHTS for antagonist of cAMP-regulated guanine nucleotide exchange factor 4 (EPAC2) (AID 1645885). Also: % is scaled to controls: 0 for no effect and ±100 for the full control effect; nearly all actives have a fitted effect of over 25% in size.
Test [7] addresses Rap guanine nucleotide exchange factor 3 (Homo sapiens) (UniProt O95398). Kind of test: Counterscreen qHTS for antagonist of cAMP-regulated guanine nucleotide exchange factor 3 (EPAC1) (AID 1645888).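 Also: fluorescence loss as bound BODIPY-GDP is released from Rap1B; % of control where 0% means no effect.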 An outline of the steps: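 Rap1B-BODIPY-GDP 250 nM + GDP 50 uM; cpds 7-pt, final 9.74 nM–152 uM (activator mode) or from 7.32 nM upwards (inhibitor mode); RT; FI 480/540 nm at 5 and 30 min, then ± cAMP, reread.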

For test [8], the target named is Cytochrome P450 2D6 (Homo sapiens) (UniProt P10635). In words: Cytochrome P450 family 2 subfamily D member 6 (CYP2D6) small molecule antagonists: luciferase biochemical (cell-free) qHTS assay (AID 1645840; active = well fitted curve in the direction sought with a large enough effect in the repeat runs; an effect the other way counts as inactive or inconclusive; also: nearly all actives have a fitted effect of over 55% in size; also: potency is read from the fitted curve at half-maximal effect; as to activity change, negative = inhibition: series mostly up to about 57 µM; % is scaled to controls: 0 for no effect and ±100 for the full control effect). An outline of the steps: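 P450-Glo CYP2D6 system: proluciferin substrate converted by enzyme to luciferin, read by luminescence proportional to activity. Enzyme-substrate mix with compound 10 min at room temperature, then NADPH regeneration 1 h before detection reagent.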

The target in test [9] is Cytochrome P450 2C9 (Homo sapiens) (UniProt P11712). Kind of test: Cytochrome P450 family 2 subfamily C member 9 (CYP2C9) small molecule antagonists: luciferase biochemical (cell-free) qHTS assay (AID 1645842; active = well fitted curve in the direction sought with a large enough effect in the repeat runs; an effect the other way counts as inactive or inconclusive; also: potency is read from the fitted curve at half-maximal effect; nearly all actives have a fitted effect of over 55% in size). A digest of the protocol: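 P450-Glo CYP2C9 system: proluciferin substrate with enzyme in mix containing 0.4% BSA, 10 min at room temperature, then NADPH regeneration solution added and incubated 1 h at 37C. Detection reagent stopped reaction; luminescence read after 20 min as RLU.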

Records with an inconclusive call do not appear. Unmarked numbers belong to inactive results. Active and inactive are the calls of the source. Unless noted, calls follow the shape of the dose curve; as a rule, active = well fitted curve in the direction sought with a large enough effect; inconclusive = small, poorly fitted or top-dose-only effect, or another doubt; inactive = no such curve, though single readings can be large; an effect the other way counts as inactive or inconclusive.

Calcium and integrin-binding protein 1 (Homo sapiens), sequence (Q99828 whole entry, looked up): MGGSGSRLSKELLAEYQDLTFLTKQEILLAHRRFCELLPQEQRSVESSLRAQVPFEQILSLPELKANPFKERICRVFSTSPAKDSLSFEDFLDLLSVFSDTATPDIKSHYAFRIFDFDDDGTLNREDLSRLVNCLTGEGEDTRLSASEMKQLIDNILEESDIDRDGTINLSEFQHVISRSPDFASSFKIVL
Cytochrome P450 2C9 (Homo sapiens), sequence (P11712 whole entry, looked up): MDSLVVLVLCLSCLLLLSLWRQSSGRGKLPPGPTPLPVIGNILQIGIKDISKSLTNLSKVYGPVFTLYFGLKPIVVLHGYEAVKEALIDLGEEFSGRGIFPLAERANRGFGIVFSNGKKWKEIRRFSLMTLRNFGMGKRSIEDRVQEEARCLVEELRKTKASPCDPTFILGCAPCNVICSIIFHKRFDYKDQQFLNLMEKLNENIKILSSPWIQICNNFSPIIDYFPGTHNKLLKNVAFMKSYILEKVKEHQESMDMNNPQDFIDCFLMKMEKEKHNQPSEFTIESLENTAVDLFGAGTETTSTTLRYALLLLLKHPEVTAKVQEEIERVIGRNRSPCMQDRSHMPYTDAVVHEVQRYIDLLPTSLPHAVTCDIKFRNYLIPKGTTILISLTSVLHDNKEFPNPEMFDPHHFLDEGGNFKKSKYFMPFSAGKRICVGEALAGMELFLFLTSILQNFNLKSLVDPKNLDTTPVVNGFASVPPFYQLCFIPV
Cytochrome P450 2D6 (Homo sapiens), sequence (P10635 whole entry, looked up): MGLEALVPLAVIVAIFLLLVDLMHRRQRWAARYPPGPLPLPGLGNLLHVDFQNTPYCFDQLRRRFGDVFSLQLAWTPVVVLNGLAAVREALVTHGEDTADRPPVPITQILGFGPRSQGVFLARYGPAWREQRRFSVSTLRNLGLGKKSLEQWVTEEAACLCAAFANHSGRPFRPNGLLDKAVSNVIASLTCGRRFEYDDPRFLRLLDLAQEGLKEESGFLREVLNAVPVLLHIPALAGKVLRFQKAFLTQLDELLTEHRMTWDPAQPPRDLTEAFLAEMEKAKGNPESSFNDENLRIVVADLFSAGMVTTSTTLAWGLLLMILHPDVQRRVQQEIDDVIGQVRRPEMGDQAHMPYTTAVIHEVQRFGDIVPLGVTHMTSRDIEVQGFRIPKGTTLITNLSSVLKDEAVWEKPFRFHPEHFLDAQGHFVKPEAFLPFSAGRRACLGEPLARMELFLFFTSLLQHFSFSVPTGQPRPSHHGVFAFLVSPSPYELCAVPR
Rap guanine nucleotide exchange factor 4 (Homo sapiens), sequence (Q8WZA2 whole entry, looked up): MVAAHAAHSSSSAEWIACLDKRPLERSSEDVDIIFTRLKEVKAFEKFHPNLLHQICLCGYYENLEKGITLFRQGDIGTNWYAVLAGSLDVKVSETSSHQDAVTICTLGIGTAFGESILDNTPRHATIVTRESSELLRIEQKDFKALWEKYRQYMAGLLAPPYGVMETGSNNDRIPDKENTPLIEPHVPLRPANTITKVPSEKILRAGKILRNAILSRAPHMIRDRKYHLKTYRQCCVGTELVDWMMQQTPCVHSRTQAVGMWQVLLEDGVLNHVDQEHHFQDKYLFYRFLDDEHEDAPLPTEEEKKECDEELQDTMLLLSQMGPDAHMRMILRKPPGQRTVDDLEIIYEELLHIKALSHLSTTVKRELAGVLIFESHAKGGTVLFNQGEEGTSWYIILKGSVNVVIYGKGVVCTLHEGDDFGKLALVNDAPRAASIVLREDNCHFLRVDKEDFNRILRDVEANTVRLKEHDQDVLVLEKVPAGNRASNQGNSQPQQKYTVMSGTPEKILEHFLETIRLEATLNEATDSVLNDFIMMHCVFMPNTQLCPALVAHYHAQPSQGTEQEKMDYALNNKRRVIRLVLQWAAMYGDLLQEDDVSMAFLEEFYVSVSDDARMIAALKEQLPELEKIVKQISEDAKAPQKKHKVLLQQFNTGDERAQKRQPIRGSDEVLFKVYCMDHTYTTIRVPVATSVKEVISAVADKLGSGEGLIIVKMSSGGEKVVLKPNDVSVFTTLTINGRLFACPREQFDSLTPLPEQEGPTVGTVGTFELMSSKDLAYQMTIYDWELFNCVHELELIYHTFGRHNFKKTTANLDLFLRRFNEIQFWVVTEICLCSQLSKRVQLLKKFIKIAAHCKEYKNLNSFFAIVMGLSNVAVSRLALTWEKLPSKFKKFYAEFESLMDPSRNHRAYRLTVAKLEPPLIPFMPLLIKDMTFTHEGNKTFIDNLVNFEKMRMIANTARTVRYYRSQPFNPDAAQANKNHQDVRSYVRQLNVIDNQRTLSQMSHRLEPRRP
Rap guanine nucleotide exchange factor 3 (Homo sapiens), sequence (O95398 whole entry, looked up): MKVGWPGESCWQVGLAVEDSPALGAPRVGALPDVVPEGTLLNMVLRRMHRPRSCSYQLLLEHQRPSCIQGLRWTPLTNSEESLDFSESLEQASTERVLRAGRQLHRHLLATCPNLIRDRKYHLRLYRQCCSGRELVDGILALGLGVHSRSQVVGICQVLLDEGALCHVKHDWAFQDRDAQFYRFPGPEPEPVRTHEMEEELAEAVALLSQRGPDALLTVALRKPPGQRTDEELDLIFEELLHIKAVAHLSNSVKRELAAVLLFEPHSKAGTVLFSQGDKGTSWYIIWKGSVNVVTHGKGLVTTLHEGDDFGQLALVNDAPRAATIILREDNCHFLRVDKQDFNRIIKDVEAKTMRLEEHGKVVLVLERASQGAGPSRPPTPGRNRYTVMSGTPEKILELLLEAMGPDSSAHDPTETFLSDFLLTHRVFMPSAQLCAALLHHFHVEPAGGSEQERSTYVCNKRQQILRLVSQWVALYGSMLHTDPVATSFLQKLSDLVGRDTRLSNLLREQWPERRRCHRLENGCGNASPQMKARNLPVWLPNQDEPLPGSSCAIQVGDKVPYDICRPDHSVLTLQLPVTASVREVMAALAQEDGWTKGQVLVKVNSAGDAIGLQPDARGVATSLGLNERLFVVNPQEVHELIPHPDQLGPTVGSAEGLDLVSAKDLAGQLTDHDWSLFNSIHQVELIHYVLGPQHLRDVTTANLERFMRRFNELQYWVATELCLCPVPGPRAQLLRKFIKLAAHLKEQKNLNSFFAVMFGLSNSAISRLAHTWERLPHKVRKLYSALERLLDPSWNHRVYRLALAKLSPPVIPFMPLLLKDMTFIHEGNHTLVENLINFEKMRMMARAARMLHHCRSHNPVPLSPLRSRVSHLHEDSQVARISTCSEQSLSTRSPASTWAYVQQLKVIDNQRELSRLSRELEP

Consider `C=C1C(=O)OC2C3=C(C)C(=O)CC3C(C)CC(O)C12` (stereo not drawn), for which the Potency entry in test [1] is “inactive”. The Potency in test [2] was 14.5 µM (active).

On to `C=C1[C@@H](OC(C)=O)CC[C@@]2(C)[C@@H](OC(C)=O)[C@H](OC(C)=O)C3=C(C)C[C@H](OC(=O)C(C)CC)[C@@H]([C@@H](OC(C)=O)[C@H]12)C3(C)C` (stereo partly drawn), for which the Potency result in test [1] was “inactive”. In addition, the Potency in test [3] and in test [2] was 1.21 µM (active) in each case.

Turning to `COc1ccc(-c2ccccc2)cc1NS(=O)(=O)c1cc(Cl)cc(Cl)c1O`, the Potency result in test [1], in test [3] and in test [2] was “inactive” each time.

On to `C=C(C(=O)OC)[C@@H]1CC=C2C=CC(=O)[C@H](C)[C@@]2(C)C1`, for which, in test [1], the Potency entry was “inactive”. Moreover, the Potency in test [2] is 20.5 µM (active).

In the case of `CC(=O)c1c(C)cc2cccc(O)c2c1O[C@@H]1O[C@H](CO)[C@@H](O)[C@H](O)[C@H]1O`, the Potency entry in [1] was “inactive”. In addition, in test [2], the Potency was 12.7 µM (active).

For `CC[C@H](C)/C=C(C)/C=C/C1=CC2=C(Cl)C(=O)[C@](C)(O)[C@H](OC(C)=O)[C@H]2CO1`, in [1], the Potency result is “inactive”. In addition, the Potency in test [2] was 10.1 µM (active).

`CN1CCN(c2ccc(-c3cccc(CN4CCOCC4)c3)cc2NC(=O)c2c[nH]c(=O)cc2C(F)(F)F)CC1`: the Potency entry in [1] and in [2] was “inactive” in each case.

Consider `CCC(C)C(=O)Oc1cc(C)ccc1C1(COC(=O)C(C)C)CO1` (stereo not drawn), for which the Potency entry in test [1] is “inactive”. Moreover, the Potency in [2] is 5.67 µM (active).

Take `CC(=O)O[C@@H]1[C@@H](OC(C)=O)[C@H](C)O[C@@H](O[C@H]2[C@@H]3C=CO[C@@H](O[C@@H]4O[C@H](CO)[C@@H](O)[C@H](O)[C@H]4O)[C@@H]3[C@@]3(CO)O[C@@H]23)[C@@H]1OC(=O)/C=C/c1ccccc1`: in [1], the Potency result is “inactive”. Also, the results for the Potency in test [3] and in [2] were 6.82 µM (active) and 4.83 µM (active), respectively.

`C=C1C(=O)OC2/C=C(\C)CC3C=C(CC/C=C(\C)CCC12)C(=O)O3` (stereo not drawn): in [1], the Potency result is “inactive”. The values for the Potency in test [3] and in test [2] were 12.7 µM (active) and 4.5 µM (active), respectively.

With `COc1cc2c(c(OC)c1CC=C(C)C)C[C@H](c1ccc(O)c(CC=C(C)C)c1O)CO2`, the Potency entry in test [1] and in [2] was “inactive” each time.

For the molecule `CC(=O)OC[C@]12[C@H](OC(C)=O)C(=O)[C@@H]3[C@@H](O)[C@@]14O[C@@]3(C)COC(=O)c1cccnc1[C@@H](C)[C@H](C)C(=O)O[C@@H]([C@H](O)[C@@H]2OC(C)=O)[C@]4(C)O`, in test [1], the Potency result is “inactive”. Besides, the Potency in test [3] and in test [2] was 5.41 µM (active) throughout.

As to `c1cc(-c2cnn3cc(-c4ccc(N5CCNCC5)cc4)cnc23)c2cccnc2c1`, in test [1], the Potency entry was “inactive”. Also, the Potency in test [3] was 5.25 µM (active); in [2], 4.17 µM (active).

Regarding `CC(C)/C=C1\NC(=O)C(C(C)C)n2c1nc1ccccc1c2=O` (stereo not drawn), the Potency result in [1], in [3] and in [2] was “inactive” each time.

With `CC(=O)O[C@H]1CC[C@]2(C)[C@H]3CC[C@]4(C)Oc5oc(C)cc(=O)c5C[C@H]4[C@]3(C)CC[C@H]2C1(C)C`, in [1], the Potency result is “inactive”. Also, the Potency in test [2] is 7.09 µM (active).

Take `C=C1C(=O)O[C@@H]2/C=C(\CO)CC/C=C(\CO)[C@H](OC(C)=O)C(OC(=O)C(C)CC)C12` (stereo partly drawn): in test [1], the Potency entry was “inactive”. Besides, the Potency in test [2] is 5.02 µM (active).

Take `CC(C)=CCC[C@](C)(O[C@@H]1O[C@H](CO[C@@H]2OC[C@@H](O)[C@H](O)[C@H]2O)[C@@H](O)[C@H](O)[C@H]1O)[C@H]1CC[C@]2(C)[C@@H]1[C@H](O)C[C@@H]1[C@@]3(C)CC[C@H](O[C@@H]4O[C@H](CO)[C@@H](O)[C@H](O)[C@H]4O)C(C)(C)[C@@H]3CC[C@]12C`: the Potency result in test [1], in [3] and in test [2] was “inactive” in each case.

`C/C1=C/CCC2=CC(OC2=O)C(C)(C)/C=C/C1=O` (stereo not drawn): the Potency result in test [1] is “inactive”. Further, the Potency in test [3] is 0.578 µM (active); in test [2] it was 0.459 µM (active).

As to `CCCCOC(=O)NS(=O)(=O)c1sc(CC(C)C)cc1-c1ccc(Cn2ccnc2)cc1`, in test [1], the Potency entry is “inactive”. The Potency in test [3] is 23.5 µM (active); in test [2], 20.9 µM (active).

With `C=C(C(=O)OC[C@H]1O[C@@H](OC(=O)/C=C/c2ccccc2)[C@H](O)[C@@H](O)[C@@H]1O)C(O)CO` (stereo partly drawn), the Potency result in test [1] was “inactive”. For the same molecule, in [2], the Potency is 5.63 µM (active).

In the case of `CCC(C)(OC(C)=O)C(=O)O[C@H]1[C@H](OC(C)=O)[C@]2(CO)[C@H](O)[C@H](O)[C@]3(C)C(=CCC4[C@@]5(C)CC[C@H](O[C@@H]6O[C@H](C(=O)O)[C@@H](O)[C@H](O[C@@H]7OC[C@H](O)[C@H](O[C@@H]8OC[C@H](O)[C@H](O)[C@H]8O)[C@H]7O)[C@H]6O[C@@H]6O[C@H](CO)[C@@H](O)[C@H](O)[C@H]6O)C(C)(C)C5CC[C@]43C)[C@@H]2CC1(C)C` (stereo partly drawn), the activity change, negative = inhibition in test [1] is 5.33% [at 12.4 µM]. For the same molecule, the Potency in [2] is 2.44 µM (active).

Regarding `CC(=O)[C@H]1CC[C@H]2[C@@H]3CC=C4C[C@@H](OS(=O)(=O)O)CC[C@]4(C)[C@H]3CC[C@]12C`, the Potency result in test [1], in test [3], in test [2] and in test [6] was “inactive” each time. For the same molecule, the molecule was classed as inactive in test [4], in [5] and in test [7].

With `C=C1/C(=C/C=C2\CCC[C@]3(C)[C@@H]([C@H](C)/C=C/[C@@H](C)C(C)C)CC[C@@H]23)C[C@@H](O)C[C@@H]1O`, the Potency entry in [1] was “inactive”. In addition, in [2], the Potency was 14.5 µM (active).

In the case of `C[C@@H]1O[C@@H](O[C@H]2[C@@H]3C=CO[C@@H](O[C@@H]4O[C@H](CO)[C@@H](O)[C@H](O)[C@H]4O)[C@@H]3[C@@]3(CO)O[C@@H]23)[C@H](O)[C@H](OC(=O)/C=C/c2ccccc2)[C@H]1O`, the Potency result in [1] was “inactive”. In [2], the Potency was 5.41 µM (active).

`COC(=O)C[C@H]1[C@]2(C)C3=C(C)[C@H](c4ccoc4)C[C@H]3O[C@@H]2[C@H](O)C2[C@](C)(C(=O)OC)C=CC(=O)[C@@]21C` (stereo partly drawn): the Potency entry in [1], in test [3] and in test [2] was “inactive” each time.

Turning to `NC(=O)c1cnc(N[C@@H]2CCCC[C@@H]2N)nc1Nc1cccc(-n2nccn2)c1`, the Potency result in [1] was “inactive”. The Potency in [3] and in [2] was 1.32 µM (active) each time.

On to `CC(C)(O)C1Cc2c(ccc(C(=O)CCc3ccccc3)c2O)O1` (stereo not drawn), for which the Potency result in [1] and in test [2] was “inactive” in each case.

`C=C1/C(=C/C=C2\CCC[C@]3(C)[C@@H]([C@@H](C)OCCC(O)(CC)CC)CC[C@@H]23)C[C@@H](O)C[C@@H]1O`: the Potency entry in test [1] is “inactive”. In addition, the Potency in test [2] was 20.5 µM (active).

With `CCN(CC)CCCCCCNc1cc(OC)cc2c(C)ccnc12`, the Potency entry in test [1] was “inactive”. Further, in test [2], the Potency is 12.9 µM (active).

Turning to `O=C(NCCN1CCN(c2cccc3ccc(O)cc23)CC1)c1ccc(F)cc1`, the figures for the Potency in [8] and in [9] were 0.0425 µM (active) and 0.601 µM (active), respectively.

Take `CO[C@H]1O[C@@H]2O[C@@]3(C)CCC4[C@H](C)CCC([C@H]1C)[C@]42OO3` (stereo partly drawn): in test [1], the Potency entry was “inactive”. Further, in test [2], the Potency is 6.49 µM (active).

For the molecule `O=[N+]([O-])c1ccc(Oc2ccc(N=C=S)cc2)cc1`, the Potency result in [8] is “inactive”. In [9], the Potency is 16.9 µM (active).

Turning to `C[C@@H]1O[C@@H](O[C@H]2[C@H](OC(=O)[C@]34CCC(C)(C)C[C@H]3C3=CCC5[C@@]6(C)C[C@H](O)[C@H](O[C@@H]7O[C@H](C(=O)O)[C@@H](O)[C@H](O)[C@H]7O)[C@@](C)(CO)C6[C@H](O)C[C@@]5(C)[C@]3(C)C[C@H]4O)O[C@@H](CO)[C@@H]2O)[C@H](O)[C@H](O)[C@H]1O[C@@H]1OC[C@@H](O)[C@H](O[C@H]2OC[C@](O)(CO)[C@H]2O)[C@H]1O` (stereo partly drawn), the activity change, negative = inhibition in test [1] is 1.16% [at 12.4 µM]. The Potency in [2] was 0.122 µM (active).
